Results from the supplement of paper PMC4466140.

What was measured:
Assay in all cases: SPOT peptide array binding signal intensity (averaged, normalized) (arbitrary units (background-subtracted, floor 0; scale differs between SH3 domains)); higher = stronger binding of the SH3 domain to the peptide
AgAbp1 = target: AgAbp1
Method in brief: (§1)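 Detection of bound protein relied on anti-GST antibody, an HRP anti-mouse secondary and luminol, with imaging and quantification in Genespotter. The bound protein was GST-fused SH3 domains from four yeast species, incubated at 10 μg/ml overnight at 4°C in TBS-based blocking buffer on cellulose membranes carrying synthetic 15-mer peptides with cysteines replaced by serines. Binding signal is normalized, background-subtracted spot intensity averaged over replicates, in arbitrary units that differ between domains.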

AgBbc1 = target: AgBbc1
Method in brief: as §1

AgBem1-D1 = target: AgBem1-D1
Method in brief: as §1

AgBzz1-D1 = target: AgBzz1-D1
Method in brief: as §1

AgBzz1-D2 = target: AgBzz1-D2
Method in brief: as §1

AgCyk3 = target: AgCyk3
Method in brief: as §1

AgFus1 = target: AgFus1
Method in brief: as §1

AgHof1 = target: AgHof1
Method in brief: as §1

AgHse1 = target: AgHse1
Method in brief: as §1

AgLsb1 = target: AgLsb1
Method in brief: as §1

AgLsb4 = target: AgLsb4
Method in brief: as §1

AgMyo5 = target: AgMyo5
Method in brief: as §1

AgNbp2 = target: AgNbp2
Method in brief: as §1

AgRvs167 = target: AgRvs167
Method in brief: as §1

AgSho1 = target: AgSho1
Method in brief: as §1

AgSla1-D1-D2 = target: AgSla1-D1-D2
Method in brief: as §1

AgSla1-D3 = target: AgSla1-D3
Method in brief: as §1

CaAbp1-D1 = target: CaAbp1-D1
Method in brief: as §1

CaAbp1-D2 = target: CaAbp1-D2
Method in brief: as §1

CaBbc1 = target: CaBbc1
Method in brief: as §1

CaBem1-D1 = target: CaBem1-D1
Method in brief: as §1

CaBzz1-D1 = target: CaBzz1-D1
Method in brief: as §1

CaBzz1-D2 = target: CaBzz1-D2
Method in brief: as §1

CaCyk3 = target: CaCyk3
Method in brief: as §1

CaFus1 = target: CaFus1
Method in brief: as §1

CaHof1 = target: CaHof1
Method in brief: as §1

CaHse1 = target: CaHse1
Method in brief: as §1

CaLsb1 = target: CaLsb1
Method in brief: as §1

CaLsb4 = target: CaLsb4
Method in brief: as §1

CaMyo5 = target: CaMyo5
Method in brief: as §1

CaNbp2 = target: CaNbp2
Method in brief: as §1

CaRvs167 = target: CaRvs167
Method in brief: as §1

CaRvs167-3 = target: CaRvs167-3
Method in brief: as §1

CaSho1 = target: CaSho1
Method in brief: as §1

CaSla1-D1-D2 = target: CaSla1-D1-D2
Method in brief: as §1

CaSla1-D3 = target: CaSla1-D3
Method in brief: as §1

ScAbp1 = target: ScAbp1
Method in brief: as §1

ScBbc1 = target: ScBbc1
Method in brief: as §1

ScBem1-D1 = target: ScBem1-D1
Method in brief: as §1

ScBzz1-D1 = target: ScBzz1-D1
Method in brief: as §1

ScBzz1-D2 = target: ScBzz1-D2
Method in brief: as §1

ScCyk3 = target: ScCyk3
Method in brief: as §1

ScFus1 = target: ScFus1
Method in brief: as §1

ScHof1 = target: ScHof1
Method in brief: as §1

ScHse1 = target: ScHse1
Method in brief: as §1

ScLsb1 = target: ScLsb1
Method in brief: as §1

ScLsb2 = target: ScLsb2
Method in brief: as §1

ScLsb3 = target: ScLsb3
Method in brief: as §1

ScLsb4 = target: ScLsb4
Method in brief: as §1

ScMyo3 = target: ScMyo3
Method in brief: as §1

ScMyo5 = target: ScMyo5
Method in brief: as §1

ScNbp2 = target: ScNbp2
Method in brief: as §1

ScPex13 = target: ScPex13
Method in brief: as §1

ScRvs167 = target: ScRvs167
Method in brief: as §1

ScSho1 = target: ScSho1
Method in brief: as §1

ScSla1-D1-D2 = target: ScSla1-D1-D2
Method in brief: as §1

ScSla1-D3 = target: ScSla1-D3
Method in brief: as §1

SpAbp1-D1 = target: SpAbp1-D1
Method in brief: as §1

SpBbc1 = target: SpBbc1
Method in brief: as §1

SpBzz1-D1 = target: SpBzz1-D1
Method in brief: as §1

SpBzz1-D2 = target: SpBzz1-D2
Method in brief: as §1

SpCyk3 = target: SpCyk3
Method in brief: as §1

SpHof1 = target: SpHof1
Method in brief: as §1

SpHof1-2 = target: SpHof1-2
Method in brief: as §1

SpHof1-3 = target: SpHof1-3
Method in brief: as §1

SpHse1 = target: SpHse1
Method in brief: as §1

SpLsb1 = target: SpLsb1
Method in brief: as §1

SpLsb4 = target: SpLsb4
Method in brief: as §1

SpMyo1 = target: SpMyo1
Method in brief: as §1

SpNbp2 = target: SpNbp2
Method in brief: as §1

SpPex13 = target: SpPex13
Method in brief: as §1

SpRvs167 = target: SpRvs167
Method in brief: as §1

SpSla1-D1-D2 = target: SpSla1-D1-D2
Method in brief: as §1

SpSla1-D3 = target: SpSla1-D3
Method in brief: as §1

Binder: GKLKHIPRRPYEIER
- SPOT peptide array binding signal intensity (AgAbp1): 3.5
- SPOT peptide array binding signal intensity (AgBbc1): 102
- SPOT peptide array binding signal intensity (AgBem1-D1): 14
- SPOT peptide array binding signal intensity (AgBzz1-D1): 11
- SPOT peptide array binding signal intensity (AgBzz1-D2): 10.5
- SPOT peptide array binding signal intensity (AgCyk3): 1.5
- SPOT peptide array binding signal intensity (AgFus1): 10
- SPOT peptide array binding signal intensity (AgHof1): 5.5
- SPOT peptide array binding signal intensity (AgHse1): ≤ 0
- SPOT peptide array binding signal intensity (AgLsb1): 1
- SPOT peptide array binding signal intensity (AgLsb4): 12
- SPOT peptide array binding signal intensity (AgMyo5): 0.25
- SPOT peptide array binding signal intensity (AgNbp2): ≤ 0
- SPOT peptide array binding signal intensity (AgRvs167): 1.83
- SPOT peptide array binding signal intensity (AgSho1): ≤ 0
- SPOT peptide array binding signal intensity (AgSla1-D1-D2): ≤ 0
- SPOT peptide array binding signal intensity (AgSla1-D3): 0.75
- SPOT peptide array binding signal intensity (CaAbp1-D1): 129
- SPOT peptide array binding signal intensity (CaAbp1-D2): 1
- SPOT peptide array binding signal intensity (CaBbc1): 552
- SPOT peptide array binding signal intensity (CaBem1-D1): 5
- SPOT peptide array binding signal intensity (CaBzz1-D1): 116
- SPOT peptide array binding signal intensity (CaBzz1-D2): 67.5
- SPOT peptide array binding signal intensity (CaCyk3): 67.5
- SPOT peptide array binding signal intensity (CaFus1): ≤ 0
- SPOT peptide array binding signal intensity (CaHof1): ≤ 0
- SPOT peptide array binding signal intensity (CaHse1): 1.5
- SPOT peptide array binding signal intensity (CaLsb1): ≤ 0
- SPOT peptide array binding signal intensity (CaLsb4): 40
- SPOT peptide array binding signal intensity (CaMyo5): ≤ 0
- SPOT peptide array binding signal intensity (CaNbp2): ≤ 0
- SPOT peptide array binding signal intensity (CaRvs167): 2.83
- SPOT peptide array binding signal intensity (CaRvs167-3): ≤ 0
- SPOT peptide array binding signal intensity (CaSho1): ≤ 0
- SPOT peptide array binding signal intensity (CaSla1-D1-D2): ≤ 0
- SPOT peptide array binding signal intensity (CaSla1-D3): ≤ 0
- SPOT peptide array binding signal intensity (ScAbp1): 7
- SPOT peptide array binding signal intensity (ScBbc1): 55.2
- SPOT peptide array binding signal intensity (ScBem1-D1): 6
- SPOT peptide array binding signal intensity (ScBzz1-D1): 12
- SPOT peptide array binding signal intensity (ScBzz1-D2): 1
- SPOT peptide array binding signal intensity (ScCyk3): 17.5
- SPOT peptide array binding signal intensity (ScFus1): ≤ 0
- SPOT peptide array binding signal intensity (ScHof1): ≤ 0
- SPOT peptide array binding signal intensity (ScHse1): 150
- SPOT peptide array binding signal intensity (ScLsb1): 12.5
- SPOT peptide array binding signal intensity (ScLsb2): ≤ 0
- SPOT peptide array binding signal intensity (ScLsb3): 122
- SPOT peptide array binding signal intensity (ScLsb4): 5
- SPOT peptide array binding signal intensity (ScMyo3): 1.5
- SPOT peptide array binding signal intensity (ScMyo5): 0.5
- SPOT peptide array binding signal intensity (ScNbp2): 26.5
- SPOT peptide array binding signal intensity (ScPex13): 17.5
- SPOT peptide array binding signal intensity (ScRvs167): 16.7
- SPOT peptide array binding signal intensity (ScSho1): 71.5
- SPOT peptide array binding signal intensity (ScSla1-D1-D2): 12
- SPOT peptide array binding signal intensity (ScSla1-D3): 0.75
- SPOT peptide array binding signal intensity (SpAbp1-D1): 11
- SPOT peptide array binding signal intensity (SpBbc1): 1.75
- SPOT peptide array binding signal intensity (SpBzz1-D1): 240
- SPOT peptide array binding signal intensity (SpBzz1-D2): ≤ 0
- SPOT peptide array binding signal intensity (SpCyk3): 2.5
- SPOT peptide array binding signal intensity (SpHof1): 8
- SPOT peptide array binding signal intensity (SpHof1-2): 1
- SPOT peptide array binding signal intensity (SpHof1-3): 44.2
- SPOT peptide array binding signal intensity (SpHse1): 21
- SPOT peptide array binding signal intensity (SpLsb1): 12
- SPOT peptide array binding signal intensity (SpLsb4): 53.5
- SPOT peptide array binding signal intensity (SpMyo1): 0.75
- SPOT peptide array binding signal intensity (SpNbp2): ≤ 0
- SPOT peptide array binding signal intensity (SpPex13): ≤ 0
- SPOT peptide array binding signal intensity (SpRvs167): 3.17
- SPOT peptide array binding signal intensity (SpSla1-D1-D2): ≤ 0
- SPOT peptide array binding signal intensity (SpSla1-D3): ≤ 0
